D2 antag: antagonizes the human D2 dopamine receptor; HEK293 TREx D2 cells, calcium flux, dopamine EC80; inhibition, % at 10 µM; hit rate 2% among 340,000; AID 485344; in the data active means inhibition above about 30%; inactive means below that, where a call was filed
Target sequence (P14416 whole entry, looked up): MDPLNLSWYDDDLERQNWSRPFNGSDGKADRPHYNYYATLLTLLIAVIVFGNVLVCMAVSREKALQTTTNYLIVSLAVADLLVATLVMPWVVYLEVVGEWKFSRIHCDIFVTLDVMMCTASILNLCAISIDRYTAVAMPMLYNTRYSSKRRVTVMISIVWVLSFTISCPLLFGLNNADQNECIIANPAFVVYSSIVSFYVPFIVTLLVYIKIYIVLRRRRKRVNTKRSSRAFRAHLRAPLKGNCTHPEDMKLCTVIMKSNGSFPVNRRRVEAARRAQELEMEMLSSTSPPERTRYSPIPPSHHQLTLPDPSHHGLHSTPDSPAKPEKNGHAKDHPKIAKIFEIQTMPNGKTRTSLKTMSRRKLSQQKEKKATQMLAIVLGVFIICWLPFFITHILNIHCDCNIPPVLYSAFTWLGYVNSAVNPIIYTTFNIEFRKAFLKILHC
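Calcium flux kinetic readout in an inducible HEK293 TREx D2 line plated overnight at 30 C. After 180 s compound exposure, an EC80 dopamine challenge follows with another 180 s kinetic read to detect antagonism.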
D2 PAM-1: human D2 receptor positive allosteric modulation; P14416; DiscoveRx D2 beta-arrestin cells, luminescence, 90 min; 100% = 57 uM dopamine signal; potentiation, % (concentration not given with the values); hit rate 0.23% among 360,000; AID 624464; in the data active means potentiation above about 50%; inconclusive means mostly about 30% to 49%
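PathHunter D2 cells, attached overnight at 37 deg C, received compound in DMSO plus dopamine at EC20 (50 nM final) for 90 min at 37 deg C. Beta-arrestin recruitment was read as luminescence after 1 h with detection reagent at ambient temperature.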
D2 PAM-2: positively modulates the human D2 dopamine receptor allosterically; P14416; hit rate 0.34% among 340,000; potentiation, % at 10 µM; HEK293 T-REx D2, calcium flux, EC20 dopamine potentiation;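 active means potentiation over 3 SD above the plate norm, cut at about 30% in these data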
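Cells plated with tetracycline inducer and held overnight at 30 C; calcium dye loaded 30–90 min at room temperature; baseline taken, compound added and read 180 s; EC20 dopamine then added and read 180 s.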
D2 ag-1: activates the human D2 dopamine receptor | HEK293 T-REx D2 cells, calcium flux agonist mode | P14416 | hit rate 0.53% among 340,000 | AID 485358 | activation, % at 2 µM;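 active means activation over 3 SD above normal in the single-dose calcium agonist read, cut at about 30% in these data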
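Agonism scored from kinetic calcium signal (1 read/sec, 180 s) following compound pin transfer, after a 10 s baseline. Cells: HEK293 Trex line expressing inducible D2 receptor coupled to calcium, dye-loaded after overnight culture at 30 C.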
Apoferritin bind: candidate novel general anesthetic via apoferritin binding | apoferritin/1-aminoanthracene competitive binding, fluorescence | Potency, µM (highest dose often 77.5 µM), hits mostly inhibitors | hit rate 0.074% among 350,000 | AID 485281; active means well fitted inhibition curve with a large enough effect; inconclusive means small, poorly fitted or top-dose-only effect; inactive means no such curve, though single readings can be large or run the other way; further: nearly all actives have a fitted effect of over 20% in size
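In PBS, apoferritin at 10 uM is loaded with 1-AMA from a 50% saturated solution. After 10 min of compound exposure at ambient temperature, reduced 535 nm fluorescence indicates probe displacement.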
D2 ag-2: activates the human D2 dopamine receptor; DiscoveRx PathHunter D2 beta-arrestin, luminescence, 90 min; 100% = 57 uM dopamine signal; hit rate 0.084% among 360,000; activation, % (test concentration not listed); in the data active means activation above about 40%; inconclusive means between about 15% and that limit
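Agonist mode: compounds alone added to overnight-plated D2 PathHunter cells for 90 min at 37 C, with 57 uM final dopamine (EC100) defining full response. Beta-arrestin recruitment detected by chemiluminescent reagent, read after 1 h at ambient temperature.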
Numbers stand for hits; n = inactive; u = inconclusive; x = no result given; ! = a repeat was not active. Shown are actives, neighbours in structure and some others; about 2.5% of the full set was active somewhere.

SMILES | D2 antag | D2 PAM-1 | D2 PAM-2 | D2 ag-1 | Apoferritin bind | D2 ag-2
COc1ccc2cc3cc(C(=O)NCCN4CCN(c5ccccc5F)CC4)oc3nc2c1 | 38 | n | n | n | n | n
O=C(CNC(=O)c1cccs1)N/N=C/c1cccc(Cl)c1 | n | n | n | n | u | n
COCCN1Cc2cccc(C(=O)NCc3ccccn3)c2C1=O | n | n | n | n | n | n
CCCCCn1c(NCc2ccco2)nc2ccccc21 | 34 | n | n | n | n | n
Cc1cc(NC(=O)COC(=O)CCn2c(C)csc2=O)c([N+](=O)[O-])cc1C | x | n | x | x | x | n
COc1ccccc1C1CCN(Cc2ccc(Cl)cc2Cl)CC1 | n | n | n | n | n | n
CCOC(=O)c1ccc(NC2c3ccccc3C(=O)N2c2ccccn2)cc1 (stereo unspecified) | n | n | n | n | n | n
CCn1cc(/C=C/C(=O)Nc2ccc(C)cc2Br)cn1 | n | n | n | n | n | n
CCCCOc1ccc(CN(C)c2ncnc(N)n2)cc1 | 31 | n | n | n | n | n
O=c1cc(-c2ccc(O)cc2)oc2ccc(O)cc12 | 37 | n | n | n | n | n
COCCCn1c(=N)c(C(=O)NCc2ccc3c(c2)OCO3)cc2c(=O)n3cccc(C)c3nc21 | x | n | x | x | x | n
CSc1ccc(CN2CCC(CO)(CCOc3ccccc3)CC2)cc1 | 50.5 | n | n | n | n | n
CN(C)c1ccc(-c2nc(Nc3ccncc3)c3ccccc3n2)cc1 | x | x | x | x | n | x
CCOc1ccccc1N1C(=O)c2cccnc2C1=O | n | n | n | n | n | n
Clc1ccc(/C=N/Nc2nnc(-c3ncc[nH]3)c3ccccc23)cc1 | 70 | n | n | n | u | n
COc1ccc(Cc2nn3c(Cn4nnc5ccccc54)nnc3s2)cc1 | 39 | n | n | n | n | n
O=C(NC1CC2CCC(C1)N2Cc1ccccc1)c1ccccc1Br (stereo unspecified) | 67 | n | n | n | n | n
COc1ccc(S(=O)(=O)N2CCN(Cc3ccc4c(c3)OCO4)CC2)c2ccccc12 | 31 | n | n | n | n | n
O=C(O)CC(NC(=O)c1ccco1)c1ccco1 (stereo unspecified) | n | n | n | n | n | n
COc1ccc([N+](=O)[O-])cc1NC(=O)C(C)N1CCCC1 (stereo unspecified) | 31 | n | n | n | n | n
CN1CCN(CC(C)(C)NS(=O)(=O)c2ccc(Cl)cc2)CC1 | n | n | n | n | n | n
CN(C)Cc1ccccc1-c1cc(-n2ccnc2)ncn1 | x | x | x | x | n | x
Cc1sc(NC(=O)CCC(=O)O)c(C(N)=O)c1-c1ccccc1 | 47.5 | n | n | n | n | n
O=C(NNC(=O)c1cnccn1)c1ccc(Cl)c(Cl)c1 | n | n | n | x | n | n
CCc1ccc(S(=O)(=O)c2nnn3c2nc(N2CCOCC2)c2ccccc23)cc1 | n | n | 32 | n | n | n
SMILES | D2 antag | D2 PAM-1 | D2 PAM-2 | D2 ag-1 | Apoferritin bind | D2 ag-2
CN(CC(=O)Nc1ccccc1Oc1ccccc1)Cc1ccccc1F | n | n | n | n | n | n
C=CC[C@@H]1C=C[C@H](O/N=C/[C@@H](NS(=O)(=O)c2ccc(C)cc2)[C@H](C)/C=C/CC(=O)OC)[C@@H](CO)O1 | 31.0 | x | n | n | n | x
COc1ccc(NS(=O)(=O)c2ccc(Oc3ncccn3)cc2)cc1 | n | n | 46 | n | n | n
C=CCN(CC=C)CC(O)CN(c1cc([N+](=O)[O-])ccc1OC)S(=O)(=O)c1ccccc1 (stereo unspecified) | 66.1 | n | n | n | n | n
O=C(CS(=O)c1ccc(C(F)(F)F)cc1[N+](=O)[O-])Oc1ccccc1 (stereo unspecified) | n | n | 33 | n | u | n
Cc1cnc(C(=O)OCC(=O)NCc2cccc(Cl)c2)cn1 | n | n | n | n | x | n

High-throughput results as filed in PubChem BioAssay.
